Experimental data taken from PubChem BioAssay AID720597 (Broad Institute, 2013).
Potency and affinity values are given separately. A number with no mark means an inactive call.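 Rule for the calls: active = fitted half-maximal dose no more than twice the top valid tested dose, for compounds that lower signal; inconclusive = fit invalid, or curve flat with activity between -70 and -30; inactive = potency past limit, curve flat within ±30, or signal increasing.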

molecular target: NAD-dependent protein deacylase sirtuin-5, mitochondrial (Homo sapiens) (UniProt Q9NXA8); assay: blockers of sirtuin-5 peptide desuccinylation – biochemical, fluorescence imaging, cherry-pick, set 6, dose response (AID 720597); conditions: Purified SirT5, succinyl-peptide-AMC/trypsin fluorescence; series mostly up to 15 µM; activity change, negative = inhibition: at the top concentration;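 note: lower AMC signal can also come from blocking the trypsin step; 0% = median of neutral control wells and -100% = median of positive control wells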
Sequence (Q9NXA8 whole entry, looked up): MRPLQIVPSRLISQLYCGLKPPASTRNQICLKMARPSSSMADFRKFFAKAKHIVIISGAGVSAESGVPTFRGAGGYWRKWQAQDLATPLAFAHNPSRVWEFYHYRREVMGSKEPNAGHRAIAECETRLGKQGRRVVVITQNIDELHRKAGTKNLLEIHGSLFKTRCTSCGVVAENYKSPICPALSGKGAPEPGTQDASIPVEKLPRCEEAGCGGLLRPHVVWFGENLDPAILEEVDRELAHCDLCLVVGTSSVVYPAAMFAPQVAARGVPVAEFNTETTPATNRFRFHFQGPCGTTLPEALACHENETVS

| Compound | activity change, negative = inhibition |
| --- | --- |
| C[C@@H]1CN([C@H](C)CO)C(=O)c2cc(N(C)C)ccc2O[C@H]1CN(C)C(=O)Nc1ccc(F)cc1 | -7.29% |
| COc1ccc(NC(=O)N(C)C[C@@H]2Oc3cc(C#CCC(C)C)ccc3S(=O)(=O)N([C@@H](C)CO)C[C@H]2C)cc1 | 1.47% |
| COc1ccc(S(=O)(=O)Nc2ccc3c(c2)C(=O)N([C@H](C)CO)C[C@@H](C)[C@@H](CN(C)Cc2ccc(C(F)(F)F)cc2)OCCCC[C@H](C)O3)cc1 | -3.42% |
| Cc1ccc(S(=O)(=O)Nc2ccc3c(c2)C(=O)N([C@@H](C)CO)C[C@H](C)[C@@H](CN(C)S(=O)(=O)c2ccccc2)OCCCC[C@@H](C)O3)cc1 | -1.09% |
| O=C(C[C@H]1C[C@@H]2c3cc(NC(=O)Nc4ccc(C(F)(F)F)cc4)ccc3O[C@@H]2[C@@H](CO)O1)NCc1ccc2c(c1)OCO2 | -19.6% |
| Cc1ccc(-c2ccc3c(c2)O[C@H](CN(C)Cc2cccnc2)[C@H](C)CN([C@H](C)CO)S3(=O)=O)cc1 | 1.72% |
| Cc1ccc(S(=O)(=O)Nc2ccc3c(c2)C(=O)N([C@H](C)CO)C[C@H](C)[C@@H](CN(C)Cc2ccc(Cl)c(Cl)c2)OCCCC[C@H](C)O3)cc1 | -10.7% |
| C[C@@H]1CN([C@@H](C)CO)C(=O)c2cc(NS(=O)(=O)c3ccc(F)cc3)ccc2O[C@@H](C)CCCCO[C@@H]1CN(C)S(=O)(=O)c1ccc(Cl)cc1 | -1.29% |
| Cc1ccc(S(=O)(=O)N(C)C[C@H]2OCCCC[C@H](C)Oc3ccc(NS(=O)(=O)c4ccccc4)cc3C(=O)N([C@@H](C)CO)C[C@H]2C)cc1 | 14.5% |
| C[C@H]1CN([C@@H](C)CO)C(=O)c2cccc(NC(=O)c3nc4ccccc4s3)c2O[C@H]1CN(C)Cc1ccc(C(F)(F)F)cc1 | 4.41% |
| C[C@H](O)C#Cc1ccc2c(c1)O[C@H](CN(C)Cc1ccc(-c3ccccc3)cc1)[C@@H](C)CN([C@@H](C)CO)S2(=O)=O | -4.29% [at 7.5 µM] |
| C[C@@H]1CN([C@H](C)CO)C(=O)c2cccc(NC(=O)c3nc4ccccc4s3)c2O[C@@H]1CN(C)C(=O)NC1CCCCC1 | -1.95% |
| Cc1noc(C)c1S(=O)(=O)N(C)C[C@H]1Oc2ccc(NC(=O)Cn3cnnn3)cc2CC(=O)N([C@H](C)CO)C[C@H]1C | 2.62% |
| CN(C)C(=O)c1cccc(-c2ccc([C@H]3[C@H]4CN(S(C)(=O)=O)CCCCN4[C@H]3CO)cc2)c1 | -11.1% |
| COc1ccc(S(=O)(=O)N(C)C[C@@H]2OCCCC[C@@H](C)Oc3ccc(NS(=O)(=O)c4ccc(F)cc4)cc3C(=O)N([C@@H](C)CO)C[C@H]2C)cc1 | -22.5% |
| C[C@H]1CN([C@@H](C)CO)C(=O)CCCn2nncc2CO[C@@H]1CN(C)C(=O)CCCN(C)C | -9.61% [at 16 µM] |
| Cc1ccc(S(=O)(=O)N(C)C[C@@H]2OCCCC[C@H](C)Oc3ccc(NS(=O)(=O)c4ccccc4)cc3C(=O)N([C@H](C)CO)C[C@@H]2C)cc1 | 28.1% |
| C[C@@H]1CN([C@H](C)CO)C(=O)c2cccc(N(C)C)c2O[C@@H]1CN(C)C(=O)NC1CCCCC1 | -11.7% |
| COc1ccc(S(=O)(=O)Nc2ccc3c(c2)C(=O)N([C@@H](C)CO)C[C@@H](C)[C@H](CN(C)Cc2ccc(-c4ccccc4)cc2)O3)cc1 | -10.6% |
| C[C@H](CO)N1C[C@H](C)[C@H](CN(C)CC2CCCCC2)Oc2ccc(NS(=O)(=O)c3ccc(Cl)cc3)cc2CC1=O | -1.38% [at 7.5 µM] |

| Compound | activity change, negative = inhibition |
| --- | --- |
| CN(C)C(=O)c1cccc(-c2ccc([C@@H]3[C@H](CO)N4C(=O)CN(C(=O)C5CC5)C[C@@H]34)cc2)c1 | 7.57% |
| C[C@H](CO)N1C[C@H](C)[C@@H](CN(C)S(=O)(=O)c2ccc(F)cc2)Oc2cc(C#Cc3ccc(F)cc3)ccc2S1(=O)=O | -21% |
| C[C@H](CO)N1C[C@H](C)[C@H](CN(C)Cc2ccc(-c3ccccc3)cc2)Oc2cc(C#C[C@@H](C)O)ccc2S1(=O)=O | -18.9% |
| COc1ccc(S(=O)(=O)N(C)C[C@H]2OCCCC[C@H](C)Oc3ccc(NS(=O)(=O)c4ccc(F)cc4)cc3C(=O)N([C@@H](C)CO)C[C@H]2C)cc1 | -27.1% |
| Cc1ccc(-c2ccc([C@@H]3[C@@H](CO)N4CCCCN(S(=O)(=O)c5cccc(C)c5)C[C@H]34)cc2)cc1 | 7.83% |
| CN(C)Cc1cn(CC[C@H]2CC[C@@H](NC(=O)Nc3ccccc3F)[C@@H](CO)O2)nn1 | 7.23% |
| CO[C@@H](CN(C)Cc1ccc2c(c1)OCO2)[C@@H](C)CN(C(=O)Nc1ccc(F)cc1)[C@H](C)CO | -0.984% [at 16 µM] |
| COc1ccc(NC(=O)N(C)C[C@@H]2Oc3ccc(NS(=O)(=O)c4ccc(F)cc4)cc3C(=O)N([C@@H](C)CO)C[C@@H]2C)cc1 | -16.2% |
| Cc1ccc(S(=O)(=O)N[C@@H]2C=C[C@H](CC(=O)N3CCN(c4ccccc4)CC3)O[C@@H]2CO)cc1 | 1.72% |
| Cc1ccccc1S(=O)(=O)N[C@H]1CC[C@@H](CCn2cc(Cc3ccccc3)nn2)O[C@H]1CO | 1.59% |
| CCCC#Cc1ccc(CC[C@H]2O[C@H]3CC[C@@H](CO)O[C@H]3C[C@H]2NS(=O)(=O)c2ccccc2)cc1 | 11.4% [at 16 µM] |
| COc1ccc(S(=O)(=O)Nc2ccc3c(c2)C(=O)N([C@@H](C)CO)C[C@@H](C)[C@H](CN(C)Cc2ccc(Oc4ccccc4)cc2)O3)cc1 | -10.1% |
| CCCNC(=O)N(C)C[C@H]1Oc2cc(C#CC(C)C)ccc2S(=O)(=O)N([C@H](C)CO)C[C@@H]1C | 8.83% |
| C[C@H](CO)N1C[C@H](C)[C@H](CN(C)S(=O)(=O)c2ccc(Cl)cc2)OCCCC[C@H](C)Oc2ccc(NC(=O)Nc3ccc4c(c3)OCO4)cc2C1=O | -12.6% |
| COc1ccc(NC(=O)N[C@@H]2CC[C@H](CCn3cc(-c4ccc(OC)cc4)nn3)O[C@@H]2CO)cc1 | 33.9% |
| C[C@@H]1CN([C@@H](C)CO)C(=O)c2cccc(N(C)C)c2O[C@@H]1CN(C)Cc1ccccc1 | 35.5% |
| COc1ccc(S(=O)(=O)N(C)C[C@H]2OCCCC[C@@H](C)Oc3ccc(NS(=O)(=O)c4ccc(C)cc4)cc3C(=O)N([C@@H](C)CO)C[C@@H]2C)cc1 | -18.4% |
| CC(C)(C)NC(=O)CSc1nnc(-c2ccco2)n1-c1ccccc1 | -10.4% [at 16 µM] |
| CCNC(=O)C[C@H]1CC[C@H]2[C@@H](COC[C@@H](O)CN2C(=O)Nc2ccc(C(F)(F)F)cc2)O1 | -19.6% |
